Assay outcomes from PubChem.
The list is not random: actives were taken first. Their share in the collection is about 9.3%.
Vaccinia Venus: qHTS for Stage-Specific Inhibitors of Vaccinia Orthopoxvirus: Venus Reporter Primary qHTS; AID 720580, 2013; Potency, µM (series often up to 36.5 µM), for the others: at the top dose activity change, negative = inhibition, most hits filed as inhibitors; Vaccinia virus Venus reporter expression, fluorescence; actives 0.46% (n = 330,000); calls by dose curve; tested in A549 cells; further: potency means the concentration at half of the fitted maximal effect; nearly all actives have a fitted effect of over 30% in size
FMDV antiviral: High Throughput Screening for Foot and Mouth Disease Virus Antivirals. Potency, µM (highest dose often 57.9 µM), for the others: at the top dose activity change, negative = inhibition, hits mostly inhibitors. actives 1.2% (n = 410,000). FMDV antiviral cell-based qHTS; calls by dose curve; tested in HEK293T cells; further: read-out not given here; potency means the concentration at half of the fitted maximal effect; nearly all actives have a fitted effect of over 45% in size
VACV mCherry inh: qHTS for Stage-Specific Inhibitors of Vaccinia Orthopoxvirus: mCherry Reporter Primary qHTS; Potency, µM (highest dose often 36.5 µM), without a hit: at the highest dose activity change, negative = inhibition, actives largely listed as inhibitors; actives 0.63% (n = 310,000); Vaccinia virus mCherry reporter infection, fluorescence; calls by dose curve; tested in A549 cells; further: potency means the concentration at half of the fitted maximal effect; nearly all actives have a fitted effect of over 35% in size
HCMV antiviral: qHTS Assay for inhibitors of the human cytomegalovirus (HCMV); HFF cells, HCMV-luciferase reporter, 72 h; stronger effect = lower value; activity change, negative = inhibition, % at 57.5 µM; actives 4.5% (n = 410,000); in the data active means activity change below about -60%; inconclusive means no clear call, values can overlap the other calls; inactive means above about -39%
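Two-dose cell screen: HFF monolayers treated with compounds and infected with luciferase-expressing HCMV at 1 PFU/cell, 72 h at 37C, then lysed for luciferase measurement.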
Sm TGR inh: qHTS Assay for the Inhibitors of Schistosoma Mansoni Peroxiredoxins | Potency, µM (series often up to 114 µM), for the others: at the highest dose activity change, negative = inhibition, hits mostly inhibitors | purified TGR, DTNB reduction, TNB absorbance 405 nm | AID 485364, 2010 | Schistosoma mansoni thioredoxin glutathione reductase (TGR), Q962Y6 | actives 3% (n = 360,000); further: potency means the concentration at half of the fitted maximal effect; nearly all actives have a fitted effect of over 60% in size
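First, TGR (20 nM dispensed) and NADPH were mixed with compound. Second, a 15 min room-temperature incubation followed. Third, further NADPH and then DTNB were added to start the reaction. Finally, TNB absorbance was monitored kinetically.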
HCV inh: qHTS Assay for Inhibitors of Hepatitis C Virus (HCV); Huh7.5.1 HCVcc-Cre infection, luciferase reporter, 44 h; Potency, µM (series often up to 41.8 µM), for inactives: top-dose activity change, negative = inhibition, usual class: inhibitors; actives 3.4% (n = 340,000); further: potency means the concentration at half of the fitted maximal effect
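Cells (1,000/well) were plated 4 h before compound, then infected with HCVcc-Cre virus (~0.5 moi). After 44 h further culture, infection was read as luciferase luminescence following a 15 min substrate incubation at room temperature.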
* marks the source's active call; other numbers are inactive results; i = inactive; u = inconclusive; x = no result shown; [ ] = another dose, or the depositor's remark. Unless noted, the call rests on the fitted dose curve; in most records, active means well fitted curve in the direction sought with a large enough effect; inconclusive means small, poorly fitted or top-dose-only effect, or another doubt; inactive means no such curve, though single readings can be large; an effect the other way counts as inactive or inconclusive. On the % scale 0 is the no-effect control and ±100 the full control effect.

SMILES | Vaccinia Venus | FMDV antiviral | VACV mCherry inh | HCMV antiviral | Sm TGR inh | HCV inh
COc1cc(/C=C(/C(=O)c2cccs2)c2nc3ccccc3[nH]2)cc(OC)c1O | x | 14.1µM* | x | -102.4* | 35.5µM* | 10µM*
O=C(CSc1ccccc1)N1CCN(S(=O)(=O)c2ccccc2F)CC1 | -1.7% | 0.3% | -2.6% | -12.6 | -14.7% | 6.3%
CCOc1ccc(Cn2c3ccc(OC)cc3c3nc4ccccc4nc32)cc1 | -5.4% | -17.9% | -4.8% | u | -4.6% | 0.4%
COc1ccc(N2CCN(CC(=O)Nc3ncc(C)s3)CC2)cc1 | x | -16.1% | x | -17.8 | 4.2% | -19.1%
O=C(C1=C(O)C(=O)N(CCN2CCOCC2)C1c1ccccn1)c1cccs1 (centres undefined) | 5.2% | 4.0% | -4.6% | 46.4 | 20µM* | 7.1%
Cc1ccc(N2CC(C(=O)NCc3ccc(C)n3C)CC2=O)cc1 (centres undefined) | -4.0% | 11.5% | -2.7% | -26.8 | 39.8µM* | 1.7%
CC(=O)N1N=C(c2cccc(NS(=O)(=O)c3ccc(C)cc3)c2)CC1c1ccco1 (centres undefined) | -15.9% | -29.0% | -4.3% | -21.1 | u | 3.16µM*
CCOC(=O)C1=C(Nc2ccc(Br)cc2)CC(C)(O)C(C(=O)OCC)C1c1ccccc1 (centres undefined) | -11.4% | -24.9% | -19.1% | 23.6 | 0.0% | 9.9%
O=C(Nc1ccc(Oc2ccc(NC(=O)c3ccco3)c(NC(=O)c3ccco3)c2)cc1)c1ccco1 | -10.1% | x | -8.8% | u | -20.8% | 25.1µM*
COc1ccc(CCNc2nc(N3CCCCC3)nc(N3CCCCC3)n2)cc1OC | -7.2% | -6.3% | x | -14.3 | 10.4% | 22.4µM*
Cc1c(NC(=O)COc2ncnc3ccccc23)c(=O)n(-c2ccccc2)n1C | -2.4% | -5.7% | -10.9% | -25.6 | 35.5µM* | -3.0%
CCN(C(=O)C1CCN(c2nc(-c3ccc(OC)cc3)no2)CC1)c1ccc(OC)cc1 | u | u | -14.2% | -73.0* | 7.7% | 8.91µM*
Cc1ccc(CN2C3=NCCN3c3ccccc32)cc1 | -10.6% | -15.9% | -15.1% | 11.2 | x | -23.1%
Cc1cc(C)c2c(CC(=O)NN(C)C)coc2c1 | -15.6% | -1.8% | -5.5% | -39.3 | 0.5% | 5.5%
CC(=O)c1c(C)[nH]c(C(=O)NCc2cccs2)c1C | -18.6% | 74.0% | -2.0% | 14.1 | -8.8% | -13.4%
COc1ccccc1Cn1cc(C(=O)c2ccc(Cl)cc2)c(=O)c2ccccc21 | u | 0.0% | -5.6% | -100.6* | 4.0% | x
CN1C(=O)C(Cc2ccccc2)C(=O)N(C)C1=O | -3.4% | -8.0% | i | 9.9 | x | 29.4%
CCOc1ccc(CCNC(=O)CCn2nc(C)c3c(C)n(-c4ccccc4)nc3c2=O)cc1 | x | -10.6% | x | -10.9 | -12.2% | u
Cc1cc(NC(=O)c2ccc3c(c2)OCCO3)ccc1NC(=O)c1cc2ccccc2o1 | x | -26.9% | x | -7.5 | x | 11.2µM*
CCC1=Nc2cc(C(=O)NCCCOC)ccc2Sc2ccc(Br)cc21 | u | -3.7% | u | -87.4* | 0.5% | x
C=C1C(=O)O[C@H]2[C@H]1[C@H](OC(=O)CC(=O)O[C@@H]1C[C@@H](C)[C@@H]3C=CC(=O)[C@@]3(C)[C@H]3OC(=O)C(=C)[C@H]13)C[C@@H](C)[C@H]1C=CC(=O)[C@]12C | -26.7% | -19.0% | u | -38.0 | 8.91µM* | u
COc1ccc(NC(=O)CCc2c(C)nc3c(c2C)c(=O)n(C)c(=O)n3C)c(OC)c1 | -10.5% | u | -5.4% | -76.4* | 7.1% | x
O=C(c1ccccc1)N1CCN(CC(O)Cn2ccc3ccccc32)CC1 (centres undefined) | -17.2% | -24.4% | i | 0.5 | 10.6% | 3.0%
COc1cc(C2Nc3cccc4cccc(c34)N2)ccc1O | -17.2% | -9.3% | i | -4.4 | 3.98µM* | -7.4%
Cc1ccc(S(=O)(=O)N(C)c2c(C)ccc(S(=O)(=O)N3CCN(C)CC3)c2C)cc1 | -25.6% | 1.0% | -13.2% | -2.8 | -6.2% | -0.1%
SMILES | Vaccinia Venus | FMDV antiviral | VACV mCherry inh | HCMV antiviral | Sm TGR inh | HCV inh
Cc1snc(S(=O)(=O)/C(C#N)=N/Nc2cccc(C(F)(F)F)c2)c1C#N | u | 27.7% | 11.2µM* | x | -12.2% | -5.5%
CCn1c(C)c(C(C)=O)c(NCc2ccccc2)nc1=S | -7.7% | 51.0% | -18.9% | -81.4* | -18.9% | 0.1%
COc1cc(/C=N/Nc2ccc(Cl)nn2)cc(OC)c1O | x | -13.6% | x | 51.6 | 0.2% | 11.7%
COc1cc2c(=O)c(C(=O)c3ccc(C)c(C)c3)cn(Cc3ccccc3F)c2cc1OC | -7.8% | u | -17.5% | -71.7* | 4.6% | x
Cc1cc(N(C)Cc2ccccc2)nc(-c2ccccc2)n1 | x | -14.1% | x | 58.1 | -13.5% | 10µM*
COc1ccc(Nc2cc(C)c3cc(NC(=O)Cc4c(F)cccc4Cl)ccc3n2)cc1 | -19.9% | -29.3% | -11.4% | u | 3.8% | x
CC(=O)/C(C#N)=C1\NC(=O)C(Cc2ccccc2C)S1 (centres undefined) | 79.5% | 10.3% | u | -82.6* | -25.4% | 8.4%
Cc1ccc(/C=N/Nc2ccc(C(=O)O)cc2)s1 | 3.9% | 6.31µM* | -4.1% | -73.3* | 0.6% | 4.8%
O=c1sc2ccccc2c(N2CCCCC2)c1[N+](=O)[O-] | -15.4% | 28.4% | i | 10.1 | -17.7% | 31.2%
O=C(NCCN1CCOCC1)/C(=C/c1ccc(Cl)cc1)NC(=O)c1ccccc1 | -5.3% | 9.5% | -5.3% | -27.9 | -0.6% | u
COc1ccccc1Oc1nc2c(c(=O)n(Cc3ccccc3F)c(=O)n2C)n1C | -0.3% | 0.0% | -13.6% | 10.5 | 2.82µM* | u
CCC1=C(C)CN(C(=O)NCCc2ccc(S(=O)(=O)NC(=O)NC3CCC(C)CC3)cc2)C1=O (centres undefined) | -13.8% | 15.6% | i | 26.4 | x | -1.5%
Cc1cccc(Nc2nnc(SCC3CCCCO3)s2)c1C (centres undefined) | -12.4% | 33.4% | i | -5.3 | -11.8% | 8.1%
CC(C)[C@H]1COCCS(=O)(=O)N1Cc1ccccc1F | 1µM* | -9.3% | u | 16.4 | x | -4.0%
Cc1ccc(N2C(=O)CC(Sc3nccc(C)n3)C2=O)cc1 (centres undefined) | -0.4% | 9.7% | i | -4.5 | u | -0.7%
